# Where “and” joins values, the source holds several entries; their conditions need not be identical. Equal entries are not always repeated. Records with an inconclusive call do not appear. Calls of active or inactive are those of the source. Unless noted, the call rests on the fitted dose curve; in most records, active means well fitted curve in the direction sought with a large enough effect; inconclusive means small, poorly fitted or top-dose-only effect, or another doubt; inactive means no such curve, though single readings can be large; an effect the other way counts as inactive or inconclusive.
# How the values were obtained:
# [1] = Validation of Assay for Modulators of Lamin A Splicing (AID 1459; active means well fitted curve in the direction sought with a large enough effect in the signal ratio; the % refers to the signal ratio;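 further: cells exposed to compound for two days before reading; 0% is about no effect; ratio rise marks activators and ratio drop marks inhibitors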); details: Lamin A splicing dual RFP/GFP fluorescence reporter; series mostly up to 9.22 µM
# Procedure, shortened: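 Dual-reporter HeLa S3 line (lamin A-EGFP minigene, DsRed2) treated with compounds 48 hrs, 0.5% DMSO final. Endpoint: EGFP/DsRed2 total intensity ratio from laser-scanning microplate cytometry.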
# [2] = biological target: DNA repair nuclease/redox regulator APEX1 (Homo sapiens) (UniProt P27695); test: qHTS Validation Assay for Inhibitors of the Human Apurinic/apyrimidinic Endonuclease 1 (APE1) (AID 1705; further: potency means the concentration at half of the fitted maximal effect;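 on activity change, negative = inhibition: TAMRA fluorescence gain over two minutes as APE1 cuts a quenched THF abasic duplex; on the % scale 0 is the no-effect control and ±100 the full control effect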); details: purified APE1 endonuclease activity, fluorescence, titration; series mostly up to 57.1 µM
# Procedure, shortened: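 Substrate: 50 nM final fluorophore/quencher THF-abasic duplex. Enzyme preincubated with compounds 15 min, RT. Progress derived from fluorescence difference, third minus first kinetic read.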
# [3] = Counterscreen for APE1 Inhibitors: Fluorescent Dye Displacement Validation Assay (AID 1707); details: fluorescent dye displacement from DNA; series mostly up to 57.1 µM;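 further: plate controls were ThO with dsDNA and no compound for no effect and ThO without dsDNA for full effect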
# Procedure, shortened: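 Reaction mixture of 250 nM Thiazole Orange and 50 nM double-stranded abasic-site DNA was dispensed, compounds were pin-transferred, and fluorescence was read at endpoint (480 nm ex, 540 nm em). Reduced fluorescence indicated dye displacement by DNA binding.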
# [4] = qHTS Assay for Lipid Storage Modulators (AID 1519; calls by dose curve; on activity change, negative = inhibition: on the % scale 0 is the no-effect control and ±100 the full control effect); details: Drosophila S3 cells, BODIPY lipid droplet/cell ratio, laser cytometry, cells loaded with oleic acid
# Procedure, shortened: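 Cells seeded at 5,000 per well were treated with compounds over a concentration series and loaded with oleic acid (400 uM, as added). Lipid droplet fluorescence (488 nm excitation, 500-530 nm channel) was read by laser-scanning cytometry and normalized to 20 uM Triacsin C.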
# [5] = biological target: Alpha-galactosidase A (Homo sapiens) (UniProt P06280); test: Counterscreen for Glucocerebrosidase Inhibitors: qHTS Assay for Human alpha-Galactosidase at pH 4.5 (AID 992); details: purified enzyme, fluorogenic substrate; series mostly up to 76.9 µM; further: 0% is about no effect
# Procedure, shortened: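 Steps: enzyme (2 nM final), then compound across 0.7 nM to 77 uM, then 80 uM fluorogenic galactopyranoside substrate; incubate 20 min at room temperature; quench at pH 10; measure fluorescence at 365/440 nm.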
# [6] = biological target: alpha-glucosidase (Oryza sativa, rice) (UniProt Q653V4); test: Counterscreen for Glucocerebrosidase Inhibitors: qHTS Assay for Rice alpha-Glucosidase at pH 5.0 (AID 997); details: rice alpha-glucosidase enzyme activity; series mostly up to 76.9 µM;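 further: 0% = full activity with enzyme and -100% = basal without enzyme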
# Procedure, shortened: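 Endpoint fluorogenic assay at pH 5.0: compounds (0.7 nM to 77 uM) titrated against 4 nM rice enzyme and 400 uM 4-MU-alpha-glucoside for 20 min at room temperature; NaOH/glycine stop, read ex 365/em 440 nm, Hill-fitted AC50.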
# [7] = measured here: cell count channel max response
# [8] = measured here: lipid channel max response
# Chain of DNA repair nuclease/redox regulator APEX1 (Homo sapiens) (P27695 whole entry, looked up): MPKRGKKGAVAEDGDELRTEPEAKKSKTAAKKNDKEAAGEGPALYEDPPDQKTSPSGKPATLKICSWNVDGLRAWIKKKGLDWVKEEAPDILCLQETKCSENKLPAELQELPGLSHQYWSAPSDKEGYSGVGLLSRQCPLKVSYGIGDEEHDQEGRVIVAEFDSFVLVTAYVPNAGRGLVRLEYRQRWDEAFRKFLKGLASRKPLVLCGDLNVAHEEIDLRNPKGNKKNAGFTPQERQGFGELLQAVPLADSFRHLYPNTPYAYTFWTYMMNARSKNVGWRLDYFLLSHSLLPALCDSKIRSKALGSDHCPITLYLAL
# Chain of Alpha-galactosidase A (Homo sapiens) (P06280 whole entry, looked up): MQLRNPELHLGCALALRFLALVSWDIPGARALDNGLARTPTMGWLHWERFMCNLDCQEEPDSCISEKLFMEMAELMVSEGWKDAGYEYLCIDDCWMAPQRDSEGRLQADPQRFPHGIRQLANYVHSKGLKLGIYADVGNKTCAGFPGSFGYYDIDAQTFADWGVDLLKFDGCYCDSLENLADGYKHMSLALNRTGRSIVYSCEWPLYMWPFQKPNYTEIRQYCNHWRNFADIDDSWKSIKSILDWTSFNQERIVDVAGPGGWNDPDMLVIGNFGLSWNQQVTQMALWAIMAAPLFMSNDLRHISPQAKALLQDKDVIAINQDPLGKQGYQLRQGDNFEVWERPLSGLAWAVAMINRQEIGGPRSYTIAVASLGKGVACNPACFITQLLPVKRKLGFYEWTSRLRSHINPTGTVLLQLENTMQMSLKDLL
compound,measurement,setting,value
COC(=O)[C@H]1[C@H]2C[C@H]3c4[nH]c5ccccc5c4CCN3C[C@H]2CC[C@@H]1O,outcome,[1],inactive
same,Potency,[2],inactive
same,outcome,[3],inactive
OCc1ccccc1O,"activity change, negative = inhibition",[4]; at 57.5 µM (top of the series),1.86% (inactive)
same,max response,[4]; [7],-8.44%
same,max response,[4]; [8],0.187%
CC(=O)c1ccc2c(c1)N(CCCN1CCC(CCO)CC1)c1ccccc1S2,"activity change, negative = inhibition",[4]; at 25.7 µM (top of the series),-1.72% (inactive)
same,max response,[4]; [7],-5%
same,max response,[4]; [8],-2.93%
CC(C)(Oc1ccc(Cl)cc1)C(=O)O,"activity change, negative = inhibition",[4]; at 25.7 µM (top of the series),-1.74% (inactive)
same,max response,[4]; [7],1.11%
same,max response,[4]; [8],-1.85%
Cc1cccc(C)c1NC(=O)CN1CCN(CCCC(c2ccc(F)cc2)c2ccc(F)cc2)CC1,"activity change, negative = inhibition",[4]; at 25.7 µM (top of the series),-4.87% (inactive)
same,max response,[4]; [7],-22.3%
same,max response,[4]; [8],-28.7%
CO/N=C1\CN(c2nc3c(cc2F)c(=O)c(C(=O)O)cn3C2CC2)CC1CN (stereo not given),"activity change, negative = inhibition",[4]; at 57.5 µM (top of the series),8.95% (inactive)
same,max response,[4]; [7],11%
same,max response,[4]; [8],24%
N[C@@H](Cc1cnc[nH]1)C(=O)O,outcome,[5],inactive
same,outcome,[6],inactive
same,outcome,[1],inactive
same,"activity change, negative = inhibition",[4]; at 57.5 µM (top of the series),2.39% (inactive)
same,max response,[4]; [7],-24.8%
same,max response,[4]; [8],-24.4%
same,Potency,[2],inactive
same,outcome,[3],inactive
CN(C)CCCOc1nn(Cc2ccccc2)c2ccccc12,"activity change, negative = inhibition",[4]; at 25.7 µM (top of the series),-3.69% (inactive)
same,max response,[4]; [7],1.49%
same,max response,[4]; [8],-2.83%
CC(CCc1ccccc1)NCC(O)c1ccc(O)c(C(N)=O)c1 (stereo not given),outcome,[1],inactive
same,"activity change, negative = inhibition",[4]; at 57.5 µM (top of the series),1.59% (inactive) and 2.63% (inactive)
same,max response,[4]; [7],0.538% and 18.3%
same,max response,[4]; [8],3.22% and 11.8%
same,Potency,[2],inactive
same,outcome,[3],inactive
CCCCCCCCCCCCCCCCOP(=O)([O-])OCC[N+](C)(C)C,"activity change, negative = inhibition",[4]; at 57.5 µM (top of the series),6.36% (inactive)
same,max response,[4]; [7],14.5%
same,max response,[4]; [8],23.7%
CCCC(=O)Nc1ccc(OCC(O)CNC(C)C)c(C(C)=O)c1 (stereo not given),"activity change, negative = inhibition",[4]; at 57.5 µM (top of the series),5.02% (inactive)
same,max response,[4]; [7],16.7%
same,max response,[4]; [8],24.3%
CCC(NC(C)C)C(O)c1ccc(O)c(O)c1 (stereo not given),outcome,[1],inactive
same,"activity change, negative = inhibition",[4]; at 57.5 µM (top of the series),1.71% (inactive)
same,max response,[4]; [7],7.27%
same,max response,[4]; [8],6.31%
same,Potency,[2],inactive
same,outcome,[3],inactive
CN=C(NC#N)NCCSCc1csc(N=C(N)N)n1,"activity change, negative = inhibition",[4]; at 57.5 µM (top of the series),3.24% (inactive)
same,max response,[4]; [7],-6.42%
same,max response,[4]; [8],-3.26%
C/C=C/c1ccc(OC)cc1,"activity change, negative = inhibition",[4]; at 57.5 µM (top of the series),9.09% (inactive)
same,max response,[4]; [7],9.56%
same,max response,[4]; [8],22.7%
COc1cc(OC)cc(OC)c1,"activity change, negative = inhibition",[4]; at 57.5 µM (top of the series),0.768% (inactive)
same,max response,[4]; [7],-0.306%
same,max response,[4]; [8],3%
CC(C)COC(=O)OCN1C(=O)CN(CCN2CC(=O)N(COC(=O)OCC(C)C)C(=O)C2)CC1=O,outcome,[5],inactive
same,outcome,[6],inactive
same,outcome,[1],inactive
same,"activity change, negative = inhibition",[4]; at 57.5 µM (top of the series),1.23% (inactive)
same,max response,[4]; [7],3.57%
same,max response,[4]; [8],4.19%
same,outcome,[3],inactive
Nc1cc(Cl)c(NC2=NCCN2)c(Cl)c1,outcome,[5],inactive
same,outcome,[6],inactive
same,outcome,[1],inactive
same,Potency,[2],inactive
same,outcome,[3],inactive
C1CCc2nnnn2CC1,outcome,[5],inactive
same,outcome,[6],inactive
same,outcome,[1],inactive
same,"activity change, negative = inhibition",[4]; at 25.7 µM (top of the series),0.501% (inactive)
same,"activity change, negative = inhibition",[4]; at 57.5 µM (top of the series),0.8% (inactive)
same,max response,[4]; [7],12.5% and 9.15%
same,max response,[4]; [8],18% and 12.4%
same,Potency,[2],inactive
same,outcome,[3],inactive
CCCCC1=NC2(CCCC2)C(=O)N1Cc1ccc(-c2ccccc2-c2nn[nH]n2)cc1,"activity change, negative = inhibition",[4]; at 57.5 µM (top of the series),-6.83% (inactive)
same,max response,[4]; [7],15.4%
same,max response,[4]; [8],9.2%
CC(O)(P(=O)(O)O)P(=O)(O)O,"activity change, negative = inhibition",[4]; at 25.7 µM (top of the series),2.54% (inactive)
same,max response,[4]; [7],-3.25%
same,max response,[4]; [8],-0.531%
CC(C)(C(=O)c1cccnc1)c1cccnc1,"activity change, negative = inhibition",[4]; at 25.7 µM (top of the series),-6.04% (inactive)
same,max response,[4]; [7],-12.6%
same,max response,[4]; [8],-17.9%
CCN1CCC[C@H]1CNC(=O)c1c(OC)ccc(Br)c1OC,"activity change, negative = inhibition",[4]; at 25.7 µM (top of the series),-6.61% (inactive)
same,max response,[4]; [7],-13.5%
same,max response,[4]; [8],-15.4%
CCCCc1nc(Cl)c(CO)n1Cc1ccc(-c2ccccc2-c2nn[nH]n2)cc1,"activity change, negative = inhibition",[4]; at 57.5 µM (top of the series),9.33% (inactive)
same,max response,[4]; [7],13.8%
same,max response,[4]; [8],25.7%
O=C(O)c1cc2cc(Cc3cccnc3)ccc2o1,outcome,[5],inactive
same,outcome,[6],inactive
same,outcome,[1],inactive
same,"activity change, negative = inhibition",[4]; at 57.5 µM (top of the series),4.53% (inactive)
same,max response,[4]; [7],9.59%
same,max response,[4]; [8],18.2%
same,Potency,[2],inactive
same,outcome,[3],inactive
CN1CCN(CCCN2c3ccccc3Sc3ccc(S(=O)(=O)N(C)C)cc32)CC1,"activity change, negative = inhibition",[4]; at 25.7 µM (top of the series),-2.96% (inactive)
same,max response,[4]; [7],-3.59%
same,max response,[4]; [8],-5.35%
CC1(C)CCC(NC(=O)[C@@H](N)CCC(=O)O)CC1,outcome,[1],inactive
same,Potency,[2],inactive
same,outcome,[3],inactive
CCCCOc1ccc(OCCCN2CCOCC2)cc1,"activity change, negative = inhibition",[4]; at 25.7 µM (top of the series),-0.243% (inactive)
same,max response,[4]; [7],-13.4%
same,max response,[4]; [8],-13.4%
NCCc1ccn[nH]1,"activity change, negative = inhibition",[4]; at 25.7 µM (top of the series),-0.85% (inactive)
same,max response,[4]; [7],12.5%
same,max response,[4]; [8],11.2%
CN1C2CCC1CC(OC(=O)c1c[nH]c3ccccc13)C2 (stereo not given),outcome,[1],inactive
same,"activity change, negative = inhibition",[4]; at 57.5 µM (top of the series),1.19% (inactive)
same,max response,[4]; [7],10.2%
same,max response,[4]; [8],11.1%
same,Potency,[2],39.8 µM (active)
same,outcome,[3],inactive
CCCn1c(=O)[nH]c(=O)c2[nH]cnc21,outcome,[5],inactive
same,outcome,[6],inactive
same,outcome,[1],inactive
same,"activity change, negative = inhibition",[4]; at 57.5 µM (top of the series),-0.904% (inactive)
same,max response,[4]; [7],29.5%
same,max response,[4]; [8],25.8%
same,Potency,[2],inactive
same,outcome,[3],inactive
CC(=O)Nc1c(I)cc(I)c(C(=O)O)c1I,"activity change, negative = inhibition",[4]; at 57.5 µM (top of the series),5.69% (inactive)
same,max response,[4]; [7],5.35%
same,max response,[4]; [8],12.7%
c1ccc(-c2ccc(C(c3ccccc3)n3ccnc3)cc2)cc1 (stereo not given),"activity change, negative = inhibition",[4]; at 57.5 µM (top of the series),13.6% (inactive)
same,max response,[4]; [7],10.1%
same,max response,[4]; [8],27.7%
Cc1c(C(N)=O)cc([N+](=O)[O-])cc1[N+](=O)[O-],"activity change, negative = inhibition",[4]; at 57.5 µM (top of the series),9.82% (inactive)
same,max response,[4]; [7],12.8%
same,max response,[4]; [8],29.3%

# Source: PubChem BioAssay (NCATS)
